High-throughput results deposited in PubChem BioAssay by several laboratories.
A selection: hits, their analogues and other compounds. The true share with any hit is near 3.6%.
Mtb hypoxia rep = reduces hypoxia-regulated biosensor signal in M. tuberculosis. fluorescence inhibition, % (no concentration beside the values). M. tuberculosis hypoxia-regulated fluorescent reporter, fluorescence. AID 1159583. 0.1% of 300,000 active; in the data active = fluorescence inhibition mostly above about 23%, no sharp cut-off; inactive = mostly below about 17%
Mtb bLac sens = beta-lactam sensitization of Mtb H37Rv; 0.27% of 330,000 active; inhibition, % at 25 µM; M. tuberculosis H37Rv growth with meropenem, percent inhibition; call rule not given here;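 also: growth measured after seven days incubation then overnight dye step; 0% = bacteria only wells and 100% = bacteria with antibiotic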
VHR inh abs = blocks human VHR1 dual specificity phosphatase | recombinant VHR phosphatase, pNPP absorbance | inhibition, % at 13.3 µM | 0.52% of 290,000 active; in the data active = inhibition above about 50%
Target sequence (P51452 whole entry, looked up): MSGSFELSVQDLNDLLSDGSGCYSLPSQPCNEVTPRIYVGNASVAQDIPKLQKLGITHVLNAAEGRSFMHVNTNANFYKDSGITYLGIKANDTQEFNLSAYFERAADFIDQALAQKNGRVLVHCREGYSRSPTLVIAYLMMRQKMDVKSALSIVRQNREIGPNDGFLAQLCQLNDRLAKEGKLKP
FBA Mtb inh = inhibits M. tuberculosis FBA enzyme. purified M. tuberculosis FBA, fluorescence read-out. inhibition, % at 1 µM. 2.3% of 360,000 active. AID 588726;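 also: 0% = vehicle and 100% = reference inhibitor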
Target sequence (P9WQA3 whole entry, looked up): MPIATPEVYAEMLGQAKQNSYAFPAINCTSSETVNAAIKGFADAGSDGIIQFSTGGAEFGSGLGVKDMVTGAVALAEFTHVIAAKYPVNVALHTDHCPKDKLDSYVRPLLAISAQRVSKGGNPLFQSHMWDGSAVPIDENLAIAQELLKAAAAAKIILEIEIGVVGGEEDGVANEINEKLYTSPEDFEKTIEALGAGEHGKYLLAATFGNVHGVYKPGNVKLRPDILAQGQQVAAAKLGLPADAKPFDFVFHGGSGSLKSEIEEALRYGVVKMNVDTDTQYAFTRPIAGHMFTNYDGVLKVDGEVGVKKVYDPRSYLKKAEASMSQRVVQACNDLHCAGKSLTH
GDH-TPI counter-1 = counter-screen for M. tuberculosis FBA inhibitors: GDH-TPI coupled enzymes | GDH-TPI coupled enzyme counterscreen, NADH absorbance | inhibition, % at 4.8 µM | 1.2% of 360,000 active | AID 588335; in the data active = inhibition above about 30%;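 also: 0% = DMSO wells and 100% = wells lacking the enzyme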
Mtb FBA inh conf = Mtb FBA inhibition, confirmed | purified M. tuberculosis FBA, fluorescence read-out | inhibition, % at 1 µM | 78% of 5,600 active | shares compounds with FBA Mtb inh | AID 651616;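 also: 0% = vehicle wells and 100% = reference inhibitor wells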
GDH-TPI counter-2 = GDH-TPI inhibition counter-screen for FBA inhibitors; AID 652141; 81% of 5,600 active; GDH-TPI coupled enzyme counterscreen, fluorescence; shares compounds with FBA Mtb inh; inhibition, % at 1 µM; in the data active = inhibition above about 10%
An asterisk follows results filed as active; ? = inconclusive; . = no result given; + = active, no number; ! = repeats disagree. Rule as the data show it, unless noted: active = inhibition above about 27%; inactive = the rest.

SMILES | Mtb hypoxia rep | Mtb bLac sens | VHR inh abs | FBA Mtb inh | GDH-TPI counter-1 | Mtb FBA inh conf | GDH-TPI counter-2
COC(=O)C1=C(c2c(C)noc2C)CC2CCC1N2C(=O)NC1CCCCC1 (stereo unspecified) | 7.2 | . | . | . | . | . | .
Cc1cc(C[n+]2ccccc2)c2nsnc2c1 | 2.0 | -4.8 | 21.3 | 30.9* | 11.2 | 96.5* | 71.6*
CC(=NNC(=O)c1nnn(-c2nonc2N)c1CN(C)c1ccccc1)c1ccc(O)cc1 | 3.7 | . | . | . | . | . | .
CCCCn1nc2cc(C(=O)NCc3ccc4c(c3)OCO4)ccc2c1OCC | 2.1 | -0.5 | -12.6 | 33.9* | -0.9 | 175.8* | 140.5*
CCNC(=S)Nc1ccc2c(c1)c(=O)n(C)n2CC=C(C)C | . | . | . | 62.6* | 2.7 | 184.6* | 151.9*
O=S(=O)(NCc1ccc(F)cc1)c1ccc(-c2cnc(C3CC3)o2)cc1 | -8.1 | -8.5 | 48.3 | 28.5* | 14.8 | 19.4 | 15.9*
Cc1nc(-c2cccc(S(=O)(=O)N3CCC(C)CC3)c2)cs1 | 0.5 | -15.0 | 18.6 | 41.5* | 0.5 | + | +
Cc1cccc2cc(C#N)c(NCCNC(=O)c3ccccc3)nc12 | . | . | . | 40.5* | 12.6 | + | +
CCOCCCNC(=S)NCCCNc1nc2cc3c(cc2cc1C#N)OCO3 | 3.6 | 8.0 | 2.6 | 65.5* | 18.3 | 188.1* | 153.0*
COC(=O)C(=NNc1ccccc1C)Sc1nnc(C(O)c2ccccc2)n1-c1ccccc1 (stereo unspecified) | 8.4 | . | . | . | . | . | .
COC(=O)c1c(-c2ccc(OC)cc2)sc2cc3c(cc12)OCO3 | . | 5.6 | . | 31.7* | 8.4 | 72.3* | 77.5*
COc1ccc(NC(C)=C2C(=O)C(=O)N(CCO)C2c2ccc([N+](=O)[O-])cc2)cc1 (stereo unspecified) | 6.1 | . | . | . | . | . | .
COc1cc2c(OC)cccc2cc1C(=O)O | 9.4 | 7.1 | 14.5 | 65.0* | 10.8 | + | +
COC(=O)C1(C)NC(c2ccc(O)cc2)C2C(=O)N(c3ccc(F)cc3)C(=O)C21 (stereo unspecified) | 5.7 | -17.4 | 18.1 | -0.5 | 5.6 | . | .
COc1ccc2cc(-c3ccon3)ccc2c1 | 1.9 | 0.3 | -6.7 | 34.4* | 6.4 | 104.8* | 99.2*
COc1ccc(NC(=O)C2(C)Cc3c(-c4ccc5c(c4)OCO5)ccnc3O2)cc1 (stereo unspecified) | . | . | . | 36.5* | 6.2 | + | +
Cn1c2ccccc2c2c(C(=O)NCc3ccco3)cn(C3CCCCC3)c(=O)c21 | . | 48.5 | 15.5 | 10.5 | 12.0 | . | .
c1csc(-c2nc3ccccc3s2)c1 | 0.5 | 4.0 | 12.5 | 39.4* | 7.3 | -1.4 | -3.4
CC(C)C(=O)Nc1cccc(-c2nc3ncccc3o2)c1 | 4.4 | 1.1 | 9.8 | 34.8* | 6.6 | 158.3* | 125.4*
O=S1(=O)C2CC3O[C@]2(CC3c2ccc(F)cc2)CN1Cc1ccc(Cl)cc1 (stereo partly specified) | 4.1 | . | . | . | . | . | .
C/C(=N\NC(=O)c1cc(-c2ccc(C)s2)nc2ccccc12)c1cccnc1 | . | 4.0 | 27.6 | 61.7* | 11.2 | 136.0* | 111.1*
Cc1cc(C)cc(NC(=S)Nc2cccc3ccccc23)c1 | -5.6 | 32.5 | 13.7 | 41.8* | 8.8 | 147.0* | 129.5*
O=C(NC1CCC(O)CC1)c1cc(-c2ccco2)nc2ccccc12 (stereo unspecified) | -5.6 | -8.1 | 2.5 | 62.5* | 3.2 | 53.3* | 37.8*
Cc1ccc(NC(=S)Nc2cccc3ccccc23)cc1 | 2.5 | 10.6 | 6.2 | 21.2 | 6.5 | . | .
COc1cc(OC)cc(C(=O)NCCNc2nc3cc(C)cc(C)c3cc2C#N)c1 | 4.7 | 1.3 | -10.4 | 31.2* | 11.7 | -9.2 | -3.6
SMILES | Mtb hypoxia rep | Mtb bLac sens | VHR inh abs | FBA Mtb inh | GDH-TPI counter-1 | Mtb FBA inh conf | GDH-TPI counter-2
O=C1C=C(c2ccc(F)cc2OCc2ccccc2)CC(c2ccc(F)cc2)C1 (stereo unspecified) | 3.4 | . | . | . | . | . | .
CCOC(=O)C1CCN(C(=O)CCc2c(C)nc3cc(-c4ccc(OC)cc4OC)nn3c2C)CC1 | -2.0 | 43.4 | -9.6 | 50.1* | 1.2 | 99.6* | 67.5*
O=C(O)c1[nH]c2ccccc2c1NS(=O)(=O)Cc1ccccc1 | 6.5 | 6.3 | -5.6 | 60.5* | 8.2 | + | 174.4*
COc1cc(C(=O)NCCCNc2nc3cc(C)c(C)cc3cc2C#N)cc(OC)c1OC | -2.9 | 5.5 | 12.0 | 52.4* | 5.3 | 75.3* | 61.9*
CN(Cc1cnc2nc(N)nc(N)c2n1)c1ccc(C(=O)N[C@@H](CCC(=O)O)C(=O)O)cc1 | . | -0.4 | . | 108.0*! | 15.0 | 119.1* | 108.4*
COc1cccc(-c2c(-c3cc(OC)cc(OC)c3)n(C)c3ccc(-c4ccc(OC)nc4)cc23)c1 | -5.0 | -4.6 | . | 0.7 | 3.1 | . | .
Cc1nn(CCc2nn[nH]n2)c2nc(C(F)(F)F)cc(C(F)(F)F)c12 | 23.8 | 24.2 | 8.4 | 39.2* | -10.5 | . | +
O=[N+]([O-])c1cc(C=NNc2nc(-c3ccccc3)cs2)ccc1O | 7.0 | . | . | . | . | . | .
COc1ccc(C(=O)NCCCNc2nc3cc(C)cc(C)c3cc2C#N)cc1 | . | . | . | 37.5* | -0.5 | 3.3 | -6.1
C#CCOCCOCCOCCNc1nc(OC)nc(N2CCN(C(=O)C(CCCCN)n3cc(C(N)CO)nn3)CC2)n1 (stereo unspecified) | 5.8 | . | . | . | . | . | .
FC(F)(F)c1cc(-c2ccco2)nc2ncnn12 | 8.2 | 0.4 | -1.5 | 27.4* | 17.4 | 75.3* | 56.5*
O=C(N/N=C/C=C/c1ccccc1[N+](=O)[O-])c1ccncc1 | . | 97.8 | 37.9 | 1.7 | 5.4 | . | .
CCc1ccccc1OCC(O)CNC1CCCc2ccccc21 (stereo unspecified) | 7.6 | . | . | . | . | . | .
NC(=O)CSc1nnc2ccc(-c3ccco3)nn12 | . | 15.2 | 17.6 | 18.2 | 16.0 | . | .
COC(=O)C1=NN(c2ccccc2)C2(SC(=Cc3ccccc3)C(=O)N2c2ccccc2)S1 (stereo unspecified) | 9.0 | . | . | . | . | . | .
COc1cc(C=NNC(=O)C(=O)NCc2ccco2)cc(Br)c1O | 15.1 | . | . | . | . | . | .
CCN(CC)CCNC(=O)c1cc2c(=O)n(C)c3ccccc3c2n1C | . | 0.9 | -8.6 | 27.6* | -1.0 | + | +
O=[N+]([O-])c1ccc2c(c1)nc1n2CCSC1 | 11.3 | -1.3 | 19.4 | 34.6* | 14.3 | 6.2 | -6.2
COc1ccccc1C1CN(c2ccccc2)N=C1c1cccs1 (stereo unspecified) | 15.6 | 3.5 | -18.3 | 84.7* | 6.6 | 4.3 | -4.5
